In the library only some 5.7% were active in any assay of this set; here they are far more common.
GLP1R cytotox = qHTS of GLP-1 Receptor Inverse Agonists: Cytotox Screen; Potency, µM (titrated, usually from 38.3 µM), usual class: inhibitors; hit rate 0.13% among 410,000; HEK293 cAMP-luciferase reporter cells, luminescence, 24 h;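 also: loss of luciferase light is scored as toxicity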
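Quantitative HTS format, 1536 wells, 200 cells/uL seeded. Compounds: 23 nL, 24 h, 37 °C. Detection: luciferase reagent, luminescence at 12 min RT; decreased signal taken as cytotoxic.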
GLP-1R agonist = qHTS of GLP-1 Receptor Agonists | Glucagon-like peptide 1 receptor (Homo sapiens), P43220 | HEK293 GLP-1R CRE-luciferase, luminescence, 4-6 h; cells express a hypersensitive GLP-1R form | Potency, µM (doses to about 45.6 µM), actives largely listed as activators | hit rate 0.007% among 380,000 | AID 624172, 2012
D3 ag = qHTS of D3 Dopamine Receptor Agonist: qHTS | D(3) dopamine receptor (Homo sapiens), P35462 | D3R DiscoveRx beta-arrestin cells, luminescence, 90 min | max activation, % | hit rate 0.58% among 410,000 | AID 652048, 2013; in the data active = max activation above about 30%
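Cells at 1500/well, incubated overnight, then treated with pinned compounds (dopamine as control) for 90 min at 37 degrees C. DiscoveRx reagent added for 30 - 60 minutes at room temperature; luminescence read.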
GLP-1R inv ag = qHTS of GLP-1 Receptor Inverse Agonists (Inhibition Mode); Glucagon-like peptide 1 receptor (Homo sapiens), P43220; hit rate 1.6% among 410,000; HEK293 GLP-1R CRE-luciferase, luminescence, 24 h; GLP-1R form is constitutively active; Potency, µM (series often up to 38.3 µM), usual class: inhibitors; also: nearly all actives have a fitted effect of over 55% in size
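GLP-1R inverse agonism mode: basal reporter luminescence in engineered HEK293 cells measured after one day of compound exposure at 37 deg C, with a 12 min room-temperature detection step.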
DRD3 antagonist = qHTS of D3 Dopamine Receptor Antagonist: qHTS. D(3) dopamine receptor (Homo sapiens), P35462. max response, negative = inhibition, %. D3R cells, DiscoveRx beta-arrestin luminescence, antagonist mode; hits give low values. hit rate 2.5% among 360,000; in the data active = max response below about -50%; inconclusive = no clear call, values can overlap the other calls
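Cells plated overnight at 1500 cells/well, then exposed to library compounds with dopamine controls for 90 minutes at 37 degrees C. DiscoveRx reagent added for 30–60 minutes at room temperature; luminescence read, quantitative HTS format.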
ClpP mod = qHTS Assay for Activators of ClpP. purified B. subtilis ClpP, FRET peptide cleavage, 20 min. hit rate 1.9% among 340,000. ATP-dependent Clp protease proteolytic subunit (Bacillus subtilis (strain 168)), P80244. Potency, µM (top dose mostly 57.5 µM); active = well fitted falling curve with a large enough effect; inconclusive = small, poorly fitted or top-dose-only effect; inactive = no such curve, though single readings can be large or run the other way; also: the source files actives as falling curves though it sought activators and does not explain the sign; nearly all actives have a fitted effect of over 65% in size
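Purified B. subtilis ClpP, 10 microg/mL final in Tris/HCl pH8 with KCl, BSA, glycerol and Tween-20, cleaved an Abz/nitrotyrosine-quenched decapeptide. Fluorescence (ex 320, em 430) was read at 0 and 20 min at room temperature. Delta was normalized to 5.8 microM ADEP and DMSO/no-enzyme controls.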
Numbers stand for hits; n = inactive; u = inconclusive; x = no result given; ! = not active in a repeat; [ ] = remark or other dose. Unless noted, calls follow the shape of the dose curve; as a rule, active = well fitted curve in the direction sought with a large enough effect; inconclusive = small, poorly fitted or top-dose-only effect, or another doubt; inactive = no such curve, though single readings can be large; an effect the other way counts as inactive or inconclusive.

SMILES	GLP1R cytotox	GLP-1R agonist	D3 ag	GLP-1R inv ag	DRD3 antagonist	ClpP mod
CCOc1ccc(NC(=O)c2nc(S(=O)(=O)Cc3ccccc3F)ncc2Cl)cc1	u	x	n	11µM	x	n
Cc1ccccc1S(=O)Cc1ccc(C(=O)N2CCN(c3cccc(C)c3C)CC2)o1 (stereo not given)	n	x	n	1.1µM	x	n
CCOC(=O)Cc1c(C)nc2cc(-c3ccc(Cl)cc3)[nH]n2c1=O	n	n	n	n	n	28µM
Cc1cc(C)cc(NC(=O)C2CCCN2S(=O)(=O)c2cccc3nsnc23)c1 (stereo not given)	n	x	n	n	x	n
CCC(C(=O)NC(C)(C)C)n1c(-c2ccc(C)cc2)nc2ccccc21 (stereo not given)	n	x	53	n	n	n
CCC(C)NCCOCCOc1ccc(Br)cc1 (stereo not given)	n	n	n	u	n	x
Cc1nc2c(-c3ccccc3)c(C)[nH]n2c(=O)c1Cc1ccc(Br)cc1	n	x	n	u	x	u
O=C(N/N=C/c1cccc2cccnc12)c1ccccc1O	u	n	n	u	-53.2	n
O=C(NC1CCCCC1)C(c1ccnc2ccccc12)n1c(=O)c(-c2ccccc2)nc2ccccc21 (stereo not given)	n	x	n	n	-68	n
CC(C)c1nnc(NC(=O)c2nc(SCc3ccc(F)cc3)ncc2Cl)s1	n	x	n	n	x	n
Cn1c(=O)c2c(nc(SCC(=O)c3cccs3)n2Cc2ccc(F)cc2)n(C)c1=O	n	n	n	n	n	n
CNC(=O)COc1ccccc1C(=O)Nc1ccc2c(c1)oc1ccccc12	n	n	n	n	n	3.98µM
CSc1ccc(Cl)c(C(=O)Nc2ccc(Cl)cn2)c1	n	n	n	u	n	n
Fc1ccccc1N=C1NN=C(c2ccccc2)CS1	n[0.307 µM]	n	n	n[0.307 µM]	n	10µM
Cc1ccc2nc(/C(C#N)=C\c3ccc(N4CCOCC4)o3)[nH]c2c1	n	n	n	n	n	n
Cc1ccc(NC(=O)C2CCCN(S(=O)(=O)c3ccc(C)cc3)C2)cc1 (stereo not given)	n	x	n	n	x	n
CN1CCN(CCCNC(=O)c2ccc(/C=C3\Sc4ccccc4N(Cc4ccc(F)cc4)C3=O)cc2)CC1	n	n	n	10µM	n	n
CCn1c(SCc2ccccc2)nnc1C1CCCCC1	n	n	n	3.98µM	n	n
O=C(NC1CCCCC1)N(CCN1CCCC1)Cc1cc2cc3c(cc2[nH]c1=O)OCCO3	n	n	n	n	u	35µM
CCCn1c(/C=C/c2ccccc2)nc2ccccc21	n	n	30.7!	u	n	12.6µM!
CCOc1ccc(CCNC(=O)c2cc3cccc4c3n2CCS4)cc1	n	x	n	u	x	22µM
CCc1ccc(-c2cc(C)no2)cc1S(=O)(=O)NCc1ccc(OC)cc1	u	x	n	u	x	n
CCOC(=O)c1oc2cc(C)cc(C)c2c1C	n	n	n	n	n	n
CC(=O)Nc1ccc(NC2=C(Cl)C(=O)c3ccccc3C2=O)cc1	u	n	n	n	-102	x
Cc1ccc(C)c(NC(=O)CSc2nnc(-c3cc4occc4n3C)n2-c2ccccc2C)c1	n	x	n	11µM	x	n
O=C(COc1cccc2ccccc12)NNC(=O)c1cccs1	n	n	n	n	n	17.8µM
CNC(=S)N/N=C(\C)c1ccc2c(c1)OCO2	u	n	n	10µM	n	n
CCCN(CCC)C(=O)c1oc2ccccc2c1NC(=O)Cc1cccc(OC)c1	n	n	n	7.94µM	n	n
COCCn1c(-c2ccc(-c3ccccc3Cl)o2)nc2c1c(=O)[nH]c(=O)n2CC(C)C	n	n	n	n	n	4µM
CCn1nc(NS(=O)(=O)c2ccccc2)c2cc3ccc(C)cc3nc21	n	n	n	n	-63	n

Screening results from PubChem.
